Common to all, as to conditions: mRNA level, 48 h; actives raise or lower the signal
Read-out in assay [1]: Tumor necrosis factor receptor superfamily member 6 (Homo sapiens) (UniProt P25445)
Put plainly: LTEA_HepaRG_FAS: Life Technologies and Expression Analysis (LTEA) Assay for Fas cell surface death receptor (FAS) using HepaRG (AID 2283447). The method in brief:
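FAS transcript level was measured by TaqMan qRT-PCR against three housekeeping genes after 48 h chemical exposure. Cells were HepaRG, 0.5% DMSO vehicle, with a top concentration of 100 uM and half-log dilutions over eight points, in duplicate.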

Read-out in assay [2]: Cyclin D2 (CCND2), CCND2 (gene 894)
Put plainly: LTEA_HepaRG_CCND2: Life Technologies and Expression Analysis (LTEA) Assay for Cyclin D2 (CCND2) using HepaRG (AID 2283449). The method in brief: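 CCND2 transcript levels, quantified by qRT-PCR and normalised to three housekeeping genes, were fitted bidirectionally against 0.5% DMSO. HepaRG cultures were dosed 48 h in duplicate with an 8-point half-log series up to 100 uM.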

Read-out in assay [3]: flavin-containing dimethylaniline monooxygenases 3 (FMO3), FMO3 (gene 2328)
Kind of assay: LTEA_HepaRG_FMO3: Life Technologies and Expression Analysis (LTEA) Assay for flavin-containing dimethylaniline monooxygenases 3 (FMO3) using HepaRG (AID 2283453). The method in brief:
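Eight-point concentration-response in serum-free HepaRG cultures (top 100 uM, 0.5% DMSO, 48 h). Read-out: FMO3 mRNA level normalized to three endogenous control genes, fitted bidirectionally versus vehicle.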

Read-out in assay [4]: Cytochrome P450 (CYP1A1), CYP1A1 (gene 1543)
Kind of assay: LTEA_HepaRG_CYP1A1: Life Technologies and Expression Analysis (LTEA) Assay for Cytochrome P450 (CYP1A1) using HepaRG (AID 2283454). An outline of the steps:
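Differentiated human HepaRG cells, after 48 h plating, exposed in duplicate for 48 h in serum-free induction medium to 8 half-log concentrations up to 100 uM in 0.5% DMSO. CYP1A1 mRNA by qRT-PCR, normalized to ACTB/GAPDH/POLR2A; bidirectional fit versus DMSO.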

Read-out in assay [5]: CFLAR gene, CFLAR (gene 8837)
Kind of assay: LTEA_HepaRG_CFLAR: Life Technologies and Expression Analysis (LTEA) Assay for CFLAR gene using HepaRG (AID 2283455). The method in brief:
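Transcript level by qRT-PCR (normalized to ACTB, GAPDH and POLR2A) after 48 h chemical exposure of HepaRG cells, top concentration 100 uM with half-log steps, 0.5% DMSO vehicle, duplicates; fitted bidirectionally against DMSO baseline.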

Read-out in assay [6]: Forkhead box O1 (FOXO1), FOXO1 (gene 2308)
Put plainly: LTEA_HepaRG_FOXO1: Life Technologies and Expression Analysis (LTEA) Assay for Forkhead box O1 (FOXO1) using HepaRG (AID 2283456). The method in brief:
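FOXO1 transcript quantified by qRT-PCR after 48 h chemical exposure (top 100 uM, half-log steps, 0.5% DMSO) of HepaRG cells, housekeeping-normalized (ACTB/GAPDH/POLR2A). Changes fitted in both directions relative to vehicle.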

Read-out in assay [7]: growth arrest and DNA damage 45 (GADD45A), GADD45A (gene 1647)
Put plainly: LTEA_HepaRG_GADD45A: Life Technologies and Expression Analysis (LTEA) Assay for growth arrest and DNA damage 45 (GADD45A) using HepaRG (AID 2283458). The method in brief:
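HepaRG, 48 h exposure, 8 conc. (top 100 uM, half-log steps), 0.5% DMSO vehicle, duplicates. Read-out: qRT-PCR mRNA level, housekeeping-normalized (ACTB/GAPDH/POLR2A). Curves fit bidirectionally vs DMSO baseline.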

Read-out in assay [8]: Forkhead box O3 (FOXO3), FOXO3 (gene 2309)
Put plainly: LTEA_HepaRG_FOXO3: Life Technologies and Expression Analysis (LTEA) Assay for Forkhead box O3 (FOXO3) using HepaRG (AID 2283459). An outline of the steps:
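FOXO3 transcript measured by qRT-PCR (normalized to ACTB, GAPDH, POLR2A) after 48 h exposure of HepaRG cells in serum-free induction medium. Duplicates, eight half-log concentrations up to 100 uM, 0.5% DMSO; gain or loss fitted against DMSO.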

Read-out in assay [9]: ABC Transporter (ABCB1), ABCB1 (gene 5243)
Put plainly: LTEA_HepaRG_ABCB1: Life Technologies and Expression Analysis (LTEA) Assay for ABC Transporter (ABCB1) using HepaRG (AID 2283460). An outline of the steps: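 ABCB1 transcript level measured by TaqMan qRT-PCR against three housekeeping genes after 48 h chemical exposure of differentiated HepaRG cells. Top concentration 100 uM, half-log steps, eight points, 0.5% DMSO vehicle; bidirectional fit relative to DMSO.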

Read-out in assay [10]: growth arrest and DNA damage 45 (GADD45B), GADD45B (gene 4616)
Kind of assay: LTEA_HepaRG_GADD45B: Life Technologies and Expression Analysis (LTEA) Assay for growth arrest and DNA damage 45 (GADD45B) using HepaRG (AID 2283461). An outline of the steps:
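Differentiated human HepaRG cells in serum-free induction medium exposed 48 h in duplicate to eight concentrations, top 100 uM, half-log steps, 0.5% DMSO. GADD45B mRNA by TaqMan qRT-PCR, normalized to ACTB, GAPDH, POLR2A; bidirectional fit versus DMSO.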

Read-out in assay [11]: ABC Transporter (ABCC3), ABCC3 (gene 8714)
Put plainly: LTEA_HepaRG_ABCC3: Life Technologies and Expression Analysis (LTEA) Assay for ABC Transporter (ABCC3) using HepaRG (AID 2283462). An outline of the steps:
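Differentiated human HepaRG cells exposed 48 h in serum-free induction medium, 0.5% DMSO vehicle, 8-point half-log series to 100 uM in duplicate. ABCC3 mRNA by qRT-PCR, normalised to ACTB, GAPDH, POLR2A; bidirectional fit vs DMSO.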

Read-out in assay [12]: ABC Transporter (ABCB11), ABCB11 (gene 8647)
Kind of assay: LTEA_HepaRG_ABCB11: Life Technologies and Expression Analysis (LTEA) Assay for ABC Transporter (ABCB11) using HepaRG (AID 2283463). An outline of the steps:
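ABCB11 transcript levels quantified by TaqMan qRT-PCR against three housekeeping genes after 48 h chemical exposure of HepaRG cultures. Concentrations up to 100 uM in half-log steps, 0.5% DMSO vehicle; both induction and suppression scored.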

Read-out in assay [13]: ABC Transporter (ABCC2), ABCC2 (gene 1244)
Kind of assay: LTEA_HepaRG_ABCC2: Life Technologies and Expression Analysis (LTEA) Assay for ABC Transporter (ABCC2) using HepaRG (AID 2283464). An outline of the steps:
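Differentiated HepaRG cells in serum-free induction medium exposed 48 h to eight half-log concentrations up to 100 uM, 0.5% DMSO, in duplicate. ABCC2 mRNA measured by qRT-PCR (TaqMan, Fluidigm), normalized to ACTB, GAPDH and POLR2A. Fitted in both directions against DMSO.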

Read-out in assay [14]: Broad substrate specificity ATP-binding cassette transporter ABCG2 (Homo sapiens) (UniProt Q9UNQ0)
Kind of assay: LTEA_HepaRG_ABCG2: Life Technologies and Expression Analysis (LTEA) Assay for ABC Transporter (ABCG2) using HepaRG (AID 2283465). An outline of the steps: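 ABCG2 transcript was quantified by TaqMan qRT-PCR against three housekeeping genes in HepaRG cells. Cells were treated in duplicate for 48 h across an 8-point half-log series up to 100 uM, with 0.5% DMSO vehicle. Gain or loss versus DMSO was fit.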

Read-out in assay [15]: ATP-citrate lyase (ACLY), ACLY (gene 47)
Put plainly: LTEA_HepaRG_ACLY: Life Technologies and Expression Analysis (LTEA) Assay for ATP-citrate lyase (ACLY) using HepaRG (AID 2283466). An outline of the steps:
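ACLY mRNA quantified by qRT-PCR on Fluidigm arrays against three housekeeping genes, after 48 h chemical treatment of HepaRG cells (top concentration 100 uM, half-log steps, 0.5% DMSO vehicle). Up- or down-regulation fitted relative to DMSO.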

Read-out in assay [16]: Peroxisomal acyl-coenzyme A oxidase 1 (ACOX1) gene, ACOX1 (gene 51)
Kind of assay: LTEA_HepaRG_ACOX1: Life Technologies and Expression Analysis (LTEA) Assay for Peroxisomal acyl-coenzyme A oxidase 1 (ACOX1) gene using HepaRG (AID 2283467). An outline of the steps: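 ACOX1 transcript levels were quantified by TaqMan qRT-PCR against three housekeeping genes after 48 h chemical exposure of differentiated human HepaRG cells. Exposure used eight half-log steps topping at 100 uM, 0.5% DMSO vehicle, in duplicate. Bidirectional curve fits were made relative to DMSO.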

Read-out in assay [17]: Alkaline Phosphatase, Placental (ALPP) gene, ALPP (gene 250)
Kind of assay: LTEA_HepaRG_ALPP: Life Technologies and Expression Analysis (LTEA) Assay for Alkaline Phosphatase, Placental (ALPP) gene using HepaRG (AID 2283468). The method in brief: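 HepaRG cells plated 48 h, then exposed in duplicate for 48 h in serum-free induction medium to 8-point half-log series from 100 uM in 0.5% DMSO. ALPP mRNA by TaqMan qRT-PCR, normalized to ACTB/GAPDH/POLR2A; bidirectional fit versus DMSO.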

Read-out in assay [18]: Bcl-2 (BAD) gene, BAD (gene 572)
Put plainly: LTEA_HepaRG_BAD: Life Technologies and Expression Analysis (LTEA) Assay for Bcl-2 (BAD) gene using HepaRG (AID 2283469). The method in brief:
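Read-out: qRT-PCR of BAD mRNA, normalized to three housekeeping genes. Human HepaRG cultures got 48 h chemical exposure in 0.5% DMSO, duplicate eight-point half-log series topping at 100 uM. Gain or loss of signal fitted versus DMSO vehicle.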

Read-out in assay [19]: Bcl-2 (BAX) gene, BAX (gene 581)
Put plainly: LTEA_HepaRG_BAX: Life Technologies and Expression Analysis (LTEA) Assay for Bcl-2 (BAX) gene using HepaRG (AID 2283470). The method in brief: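 qRT-PCR read-out of BAX mRNA, normalized to three housekeeping genes, after 48 h chemical exposure of human HepaRG cells in serum-free induction medium; eight-point half-log series, top 100 uM, 0.5% DMSO vehicle; bidirectional fit versus DMSO.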

Active and inactive are the calls of the source. How the source made its calls: active means hit-call score of the fitted dose curve at least 0.9, where 1 is the maximum; inactive means score below 0.9.

Broad substrate specificity ATP-binding cassette transporter ABCG2 (Homo sapiens), sequence (Q9UNQ0 whole entry, looked up): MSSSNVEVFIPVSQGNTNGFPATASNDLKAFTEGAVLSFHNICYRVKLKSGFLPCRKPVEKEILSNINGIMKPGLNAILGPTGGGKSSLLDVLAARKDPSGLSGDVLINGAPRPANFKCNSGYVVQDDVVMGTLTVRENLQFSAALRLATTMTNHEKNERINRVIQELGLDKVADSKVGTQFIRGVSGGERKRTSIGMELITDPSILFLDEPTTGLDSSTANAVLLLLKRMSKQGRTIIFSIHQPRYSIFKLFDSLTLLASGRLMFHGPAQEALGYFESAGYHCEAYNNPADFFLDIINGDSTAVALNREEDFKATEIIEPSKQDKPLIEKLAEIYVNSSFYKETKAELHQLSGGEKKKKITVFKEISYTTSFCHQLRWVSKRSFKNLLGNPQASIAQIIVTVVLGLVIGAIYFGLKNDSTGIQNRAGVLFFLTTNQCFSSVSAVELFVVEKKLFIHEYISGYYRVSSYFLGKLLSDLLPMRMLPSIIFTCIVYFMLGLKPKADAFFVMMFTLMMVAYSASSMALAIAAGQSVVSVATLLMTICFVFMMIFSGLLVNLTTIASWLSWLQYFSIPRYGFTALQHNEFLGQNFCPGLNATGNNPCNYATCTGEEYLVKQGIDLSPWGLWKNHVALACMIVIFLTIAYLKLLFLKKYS

In the case of `C=CC(=O)OCCCCCC(C)C`, the outcome in [1], in [2], in [3], in assay [5], in assay [6] and in assay [7] was inactive. Further, the compound was classed as inactive in [8], in assay [9], in assay [10], in assay [11], in assay [12] and in assay [13]. Also, the outcome in assay [14], in assay [15], in assay [16], in assay [17], in assay [18] and in [19] was inactive. The AC50 in assay [4] was 50 µM (active).
For the compound `CCN1CCC2(CC1)COc1cc3c(cc12)N(C(=O)c1ccc(-c2ccc(-c4nnc(C)o4)cc2C)cc1)CC3`, the outcome in assay [1], in [12], in [14], in assay [17], in assay [18] and in assay [19] was inactive. In addition, the concentration at half-maximal activity (AC50) is 46.8 µM (active) in [2]; 13.8 µM (active) in assay [3]; 9.34 µM (active) in assay [4]; 29.2 µM (active) in [5]; 27.7 µM (active) in assay [6]; 75.3 µM (active) in assay [7]. Also, the AC50 was 17.4 µM (active) in [8]; 17.4 µM (active) in assay [9]; 12.5 µM (active) in assay [10]; 71.6 µM (active) in assay [11]; 18.5 µM (active) in assay [13]; 21.5 µM (active) in [15]. For the same compound, in assay [16], the AC50 was 30.2 µM (active).
With `CCC(=O)C(CC(C)N(C)C)(c1ccccc1)c1ccccc1` (stereo unspecified), the call in assay [1], in assay [2], in [5], in [6], in [7] and in assay [8] was inactive. Moreover, the call in assay [9], in assay [10], in [12], in assay [13], in [14] and in assay [15] was inactive. Also, the outcome in assay [16], in [17], in [18] and in assay [19] was inactive. In addition, the AC50 in assay [3] is 46.7 µM (active); in assay [4], 55.3 µM (active); in [11] it was 36.2 µM (active).
Regarding `Cc1ccccc1N`, the compound was called inactive in assay [1], in assay [2], in assay [3], in assay [4], in [5] and in assay [6]. Further, the outcome in [7], in assay [8], in assay [9], in assay [10], in assay [11] and in [12] was inactive. Moreover, the compound was classed as inactive in assay [13], in assay [14], in assay [15], in assay [16], in assay [17] and in assay [18]. Besides, the result in assay [19] was inactive.

By AC50 is commonly meant the concentration giving half of the maximal activity seen.

Source of the values: PubChem BioAssay (EPA / NIEHS).
